Measured values: PubChem BioAssay AID1159580 (chemical genetic matrix, 2015)
Where “and” joins values, the source holds several entries; their conditions need not be identical. Equal entries are not always repeated. The whole screen tested about 5,500 compounds, of which about 2,000 (36%) were called active. Roughly 18% stayed inconclusive and do not appear here. No stated cut-off is given here; in the data, active means normalized growth mostly below about 0.91 (no sharp cut-off); inconclusive means no clear call, values can overlap the other calls; inactive means mostly above about 0.92. This is one part of the list.

Test: chemical genetic growth profiling, strain panel (AID 1159580);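 further: tested at 20 µM; growth read once vehicle control cultures reached saturation at 30 °C; 1 = growth at the plate median or of vehicle wells; lower values mean less growth of the strain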
Conditions: growth OD

Measured: normalized growth

CC1(C)O[C@@H]2CC3C4CCC5=CC(=O)CCC5(C)C4(F)C(O)CC3(C)[C@]2(C(=O)CCl)O1 (stereo partly specified)
inactive: S. cerevisiae deletion strains, locus YAL013W, strain DEP1, hits give low values 0.996 | S. cerevisiae deletion strains, locus YBR021W, strain FUR4, hits give low values 1.04 | S. cerevisiae deletion strains, locus YBR229C, strain ROT2, hits give low values 1 | S. cerevisiae deletion strains, locus YCL029C, strain bik1, hits give low values 1 | S. cerevisiae deletion strains, locus YDL035C, strain GPR1, hits give low values 0.979 | S. cerevisiae deletion strains, locus YDL074C, strain BRE1, hits give low values 1.02 | S. cerevisiae deletion strains, locus YDL101C, strain DUN1, hits give low values 0.994 | S. cerevisiae deletion strains, locus YDL134C, strain PPH21, hits give low values 0.994 | S. cerevisiae deletion strains, locus YDL185W, strain tfp1, hits give low values 0.967 | S. cerevisiae deletion strains, locus YDL192W, strain arf1, hits give low values 0.986 | S. cerevisiae deletion strains, locus YDR101C, strain arx1, hits give low values 1.03 | S. cerevisiae deletion strains, locus YDR150W, strain NUM1, hits give low values 0.981 | S. cerevisiae deletion strains, locus YDR162C, strain NBP2, hits give low values 0.963 | S. cerevisiae deletion strains, locus YDR318W, strain mcm21, hits give low values 0.979 | S. cerevisiae deletion strains, locus YDR388W, hits give low values 0.996 | S. cerevisiae deletion strains, locus YDR502C, strain sam2, hits give low values 0.99 | S. cerevisiae deletion strains, locus YEL061C, strain CIN8, hits give low values 0.998 | S. cerevisiae deletion strains, locus YER110C, hits give low values 0.975 | S. cerevisiae deletion strains, locus YER155C, strain BEM2, hits give low values 1.01 | S. cerevisiae deletion strains, locus YER167W, strain BCK2, hits give low values 0.994 | S. cerevisiae deletion strains, locus YGL078C, strain dbp3, hits give low values 0.993 | S. cerevisiae deletion strains, locus YGL086W, strain mad1, hits give low values 1.01 | S. cerevisiae deletion strains, locus YGL248W, strain PDE1, hits give low values 1 | S. cerevisiae deletion strains, locus YGR078C, strain PAC10, hits give low values 1.01 | S. cerevisiae deletion strains, locus YGR135W, strain pre9, hits give low values 0.973 | S. cerevisiae deletion strains, locus YGR252W, strain gcn5, hits give low values 1.02 | S. cerevisiae deletion strains, locus YHR030C, strain SLT2, hits give low values 0.985 and 1 | S. cerevisiae deletion strains, locus YHR079C, strain IRE1 (second series), hits give low values 0.992 | S. cerevisiae deletion strains, locus YHR079C, strain IRE1, hits give low values 1 | S. cerevisiae deletion strains, locus YHR094C, strain hxt1, hits give low values 0.998 | S. cerevisiae deletion strains, locus YHR129C, strain ARP1, hits give low values 0.996 | S. cerevisiae deletion strains, locus YHR200W, strain rpn10, hits give low values 0.988 | S. cerevisiae deletion strains, locus YIL066C, strain RNR3, hits give low values 1 | S. cerevisiae deletion strains, locus YIL073C, strain SPO22, hits give low values 0.889 | S. cerevisiae deletion strains, locus YIL125W, strain kgd1, hits give low values 1.01 | S. cerevisiae deletion strains, locus YIR030C, strain dcg1, hits give low values 0.983 | S. cerevisiae deletion strains, locus YJL095W, strain BCK1, hits give low values 1.03 and 1.02 | S. cerevisiae deletion strains, locus YJL134W, strain LCB3, hits give low values 0.989 | S. cerevisiae deletion strains, locus YJL168C, strain set2, hits give low values 1 | S. cerevisiae deletion strains, locus YJL187C, strain SWE1 (second series), hits give low values 1.01 | S. cerevisiae deletion strains, locus YJR043C, strain POL32, hits give low values 1.01 | S. cerevisiae deletion strains, locus YJR066W, strain TOR1, hits give low values 0.972 | S. cerevisiae deletion strains, locus YKL009W, strain mrt4, hits give low values 0.956 | S. cerevisiae deletion strains, locus YKL068W, hits give low values 0.98 | S. cerevisiae deletion strains, locus YKL085W, strain MDH1 (second series), hits give low values 0.975 | S. cerevisiae deletion strains, locus YKL085W, strain MDH1, hits give low values 0.975 | S. cerevisiae deletion strains, locus YKL190W, strain CNB1, hits give low values 0.977 | S. cerevisiae deletion strains, locus YKR001C, strain vps1, hits give low values 1.01 | S. cerevisiae deletion strains, locus YLR039C, strain RIC1, hits give low values 0.938 | S. cerevisiae deletion strains, locus YLR058C, strain SHM2, hits give low values 0.991 | S. cerevisiae deletion strains, locus YLR102C, strain apc9, hits give low values 0.995 | S. cerevisiae deletion strains, locus YLR113W, strain HOG1, hits give low values 1.04 | S. cerevisiae deletion strains, locus YLR262C, strain YPT6, hits give low values 0.942 | S. cerevisiae deletion strains, locus YLR268W, strain sec22, hits give low values 0.99 | S. cerevisiae deletion strains, locus YLR330W, strain CHS5, hits give low values 0.996 | S. cerevisiae deletion strains, locus YLR342W, strain FKS1 (second series), hits give low values 1.01 | S. cerevisiae deletion strains, locus YLR371W, strain rom2, hits give low values 1 | S. cerevisiae deletion strains, locus YLR418C, strain cdc73, hits give low values 0.944 | S. cerevisiae deletion strains, locus YML016C, strain PPZ1, hits give low values 1 | S. cerevisiae deletion strains, locus YML032C, strain rad52, hits give low values 1.01 | S. cerevisiae deletion strains, locus YML124C, strain tub3, hits give low values 1 | S. cerevisiae deletion strains, locus YMR078C, strain ctf18, hits give low values 0.99 | S. cerevisiae deletion strains, locus YMR223W, strain ubp8, hits give low values 0.97 | S. cerevisiae deletion strains, locus YMR263W, strain SAP30, hits give low values 1 | S. cerevisiae deletion strains, locus YMR307W, strain GAS1, hits give low values 1.01 | S. cerevisiae deletion strains, locus YNL067W, strain RPL9B, hits give low values 1.02 | S. cerevisiae deletion strains, locus YNL153C, strain GIM3, hits give low values 1.06 | S. cerevisiae deletion strains, locus YNL183C, strain NPR1, hits give low values 0.972 | S. cerevisiae deletion strains, locus YNL233W, strain BNI4, hits give low values 1.04 | S. cerevisiae deletion strains, locus YNL250W, strain rad50, hits give low values 0.987 | S. cerevisiae deletion strains, locus YNL271C, strain bni1, hits give low values 0.986 | S. cerevisiae deletion strains, locus YNL298W, strain CLA4, hits give low values 0.994 | S. cerevisiae deletion strains, locus YNL307C, strain MCK1, hits give low values 0.995 | S. cerevisiae deletion strains, locus YNR052C, strain pop2, hits give low values 0.985 | S. cerevisiae deletion strains, locus YOL006C, strain TOP1, hits give low values 1.01 | S. cerevisiae deletion strains, locus YOL012C, strain htz1 0.917 | S. cerevisiae deletion strains, locus YOL147C, strain pex11, hits give low values 0.996 | S. cerevisiae deletion strains, locus YOR061W, strain CKA2, hits give low values 0.994 | S. cerevisiae deletion strains, locus YOR069W, strain VPS5, hits give low values 0.99 | S. cerevisiae deletion strains, locus YOR136W, strain idh2, hits give low values 0.995 | S. cerevisiae deletion strains, locus YOR144C, strain elg1, hits give low values 1.01 | S. cerevisiae deletion strains, locus YOR184W, strain ser1, hits give low values 0.958 | S. cerevisiae deletion strains, locus YOR231W, strain MKK1, hits give low values 1.02 | S. cerevisiae deletion strains, locus YOR316C, strain cot1, hits give low values 0.983 | S. cerevisiae deletion strains, locus YPL256C, strain CLN2, hits give low values 0.989 | S. cerevisiae deletion strains, locus YPR119W, strain clb2, hits give low values 0.997 | S. cerevisiae deletion strains, locus YPR141C, strain kar3, hits give low values 0.99 | S. cerevisiae deletion strains, locus YPR163C, strain tif3, hits give low values 0.993 | S. cerevisiae deletion strains, locus YPR167C, strain met16, hits give low values 0.984 | S. cerevisiae deletion strains, strain wtn01, hits give low values 0.987 | S. cerevisiae strains, strain wild type, hits give low values 0.994
